# In PubChem BioAssay (NCATS):
# Results filed as inconclusive are left out. Values without a mark were called inactive. Active and inactive are the calls of the source. Calls come from the whole dose curve.
# Molecular target: Bile acid receptor (Homo sapiens) (UniProt Q96RI1)
# Assay: qHTS assay for small molecule antagonists of farnesoid X receptor signaling (AID 588526)
# Settings: HEK293T FXR-UAS-bla, beta-lactamase ratio, antagonist mode; series mostly up to 76.7 µM; activity change, negative = inhibition: at the top concentration
# From the text: NIH Chemical Genomics Center [NCGC] U.S. Environmental Protection Agency [EPA] National Institutes of Environmental Health Sciences [NIEHS] National Toxicology Program [NTP] NCGC Assay Overview The farnesoid-X-receptor (FXR), a nuclear hormone receptor is highly expressed in liver, intestine, kidney and adrenal cortex. Natural ligands of FXR are the bile acids (Cholic acid, Chenodeoxy cholic acid etc). It is an important regulator of diverse metabolic pathways, including the bile acid homeostasis, lipid and glucose metabolisms. FXR regulates the expression of target genes by binding either as a monomer or as a heterodimer with RXR (retinoid X receptor). As FXR regulates a large number of target genes involved in bile acid, lipoprotein and glucose metabolisms, it is a potential pharmacological target for bile acid and lipid disorders. Thus screening environmental chemicals on FXR signaling can be used for the studies focused on metabolic syndrome, hepatic and intestinal toxicity etc.
# NCGC Assay Protocol Summary Using a beta-lactamase reporter-gene under control of Farnesoid X receptor (FXR) response element, a cell-based assay [GeneBLAzer FXR-UAS-bla assay developed by Invitrogen] was used to measure FXR ligands signaling. GeneBLAzer FXR-UAS-bla HEK293T cells were used with assay medium containing 10% dialyzed FBS. The assay was performed in clear bottom black Greiner 1536-well plates. Guggulsterone were used in the screen as the positive control. Library compounds were measured for their ability to inhibit the reporter gene activity. Compounds were screened in a titration series in 1536-well format. The fluorescence intensity (405 nm excitation, 460/530 nm emission) was measured using an EnVision plate reader. Data was normalized relative to Chenodeoxycholic acid (50 uM, 100%), and DMSO only wells (basal, 0%). Concentration-response titration points for each compound were fitted to the Hill equation yielding concentrations of half-maximal inhibition (IC50) and maximal response (efficacy) values. qHTS protocol for FXR beta-lactamase assay in antagonist mode [Step] [Parameter] [Value] [Description] 1. Reagent; 5 uL; 5000 cells/well 2. Incubation; 37 C for 5-7 hrs 3. Compounds; 23 nL; 0.59 nM to 92 uM 4. Controls (Guggulsterone, FXR antagonist); 23 nL, - One column of dose response, start 200 uM, 1:2 dilutions in duplicates 5. Agonist (Stimulator); 1uL; Chenodeoxycholic acid at 100 uM and 50 uM final concentrations 6. Incubation; 37 C for 16 hrs 7. Detection reagent; 1 uL of CCF4-dye 8. Incubation; RT for 2 hrs 9. Detection; Fluorescence; Envision plate reader
# % is set by controls: 0 for no effect and ±100 for the full control effect.
# Bile acid receptor (Homo sapiens), sequence (Q96RI1 whole entry, looked up): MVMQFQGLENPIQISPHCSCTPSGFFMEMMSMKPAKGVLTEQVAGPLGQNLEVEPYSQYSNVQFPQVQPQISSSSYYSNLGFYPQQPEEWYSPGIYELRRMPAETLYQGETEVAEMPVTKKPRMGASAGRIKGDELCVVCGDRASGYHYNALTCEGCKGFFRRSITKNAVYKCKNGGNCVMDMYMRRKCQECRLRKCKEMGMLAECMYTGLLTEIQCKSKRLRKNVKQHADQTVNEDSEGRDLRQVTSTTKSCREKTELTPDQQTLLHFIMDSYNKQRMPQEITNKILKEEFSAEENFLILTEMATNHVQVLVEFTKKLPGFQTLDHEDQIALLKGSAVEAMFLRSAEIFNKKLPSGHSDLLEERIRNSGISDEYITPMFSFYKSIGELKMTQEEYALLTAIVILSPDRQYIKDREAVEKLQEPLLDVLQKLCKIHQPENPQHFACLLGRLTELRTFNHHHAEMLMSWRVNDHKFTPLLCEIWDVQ
SMILES,"activity change, negative = inhibition [%]",outcome
CCOS(C)(=O)=O,-7.94,–
O=[N+]([O-])c1ccc2c3c(cccc13)CC2,–,inactive
ClCCCCl,-2.65,–
CC(C)(OOC(C)(C)c1ccccc1)c1ccccc1,–,inactive
OCCCCO,-9.94,–
CC(C)[C@]12CC(=O)[C@H](C)[C@H]1C2,–,inactive
C=CCBr,-0.107,–
N#CC(Cl)(Cl)Cl,-1.08,–
BrC(Br)Br,1.88,–
CCCCC(=O)Cl,4.3,–
Nc1cc(Cl)cc(Cl)c1,-16.9,–
Nc1c(Cl)cc([N+](=O)[O-])cc1Cl,–,inactive
c1ccc(NNc2ccccc2)cc1,–,inactive
ClP(Cl)(Cl)(Cl)Cl,-16.8,–
ClCCOCCCl,-12.6,–
ClCCOCOCCCl,2.76,–
CCCN(CCC)c1c([N+](=O)[O-])cc(C(F)(F)F)cc1[N+](=O)[O-],–,inactive
ClC(Br)Br,7.89,–
Cc1cccc(C)c1N,-8.19,–
CC(C)(Cl)[N+](=O)[O-],4.92,–

SMILES,"activity change, negative = inhibition [%]",outcome
C=C(C)CCl,-5.81,–
CN(C)c1ccccc1,-1.31,–
CN(C)c1ccc(N(C)C)cc1,-8.89,–
CC(C)OS(C)(=O)=O,-8.95,–
c1ccoc1,-2.95,–
Cc1cccc(N)c1C,-0.211,–
O=C(Cc1ccccc1)OCc1ccccc1,-7.96,–
FC(Cl)(Cl)Cl,2.55,–
CCCCCC[N+](=O)[O-],8.37,–
Cc1cc(N=Nc2ccccc2C)ccc1N,-7.36,–
O=C(O)C(Cl)(Cl)Br,-4.39,–
Nc1ncc([N+](=O)[O-])s1,4.72,–
NC1CCC(CC2CCC(N)CC2)CC1 (stereo not given),–,inactive
O=C(O)c1cc(Cl)ccc1Cl,2.76,–
O=S(=O)(Cl)c1ccccc1,–,inactive
CCCCOC(C)=O,8.9,–
CCC/C=N/O,-3.08,–
Cc1ccc(N)cc1N,–,inactive
CC(C)[N+](=O)[O-],-6.34,–
CC1CC(=O)O1 (stereo not given),1.28,–
